We go through 85 molecules from PubChem BioAssay AID652054 (National Center for Advancing Translational Sciences (NCATS), 2013).

Each structure is given as a SMILES string. In all, about 360,000 compounds went through this assay and about 9,100 (2.5%) were called active. Roughly 4% stayed inconclusive and do not appear here. The full list was thinned out, with actives kept by preference. A number with no mark means an inactive call. No stated cut-off is given here; in the data, active means max response below about -50%; inconclusive means no clear call, values can overlap the other calls; inactive means above that.
On the % scale 0 is the no-effect control and ±100 the full control effect.

This assay deals with D(3) dopamine receptor (Homo sapiens) (UniProt P35462). Nature of the assay: qHTS of D3 Dopamine Receptor Antagonist: qHTS. Conditions: D3R cells, DiscoveRx beta-arrestin luminescence, antagonist mode; stronger effect = lower value. The procedure, abridged: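 Cells plated overnight at 1500 cells/well, then exposed to library compounds with dopamine controls for 90 minutes at 37 degrees C. DiscoveRx reagent added for 30–60 minutes at room temperature; luminescence read, quantitative HTS format.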
Sequence of D(3) dopamine receptor (Homo sapiens) (P35462 whole entry, looked up): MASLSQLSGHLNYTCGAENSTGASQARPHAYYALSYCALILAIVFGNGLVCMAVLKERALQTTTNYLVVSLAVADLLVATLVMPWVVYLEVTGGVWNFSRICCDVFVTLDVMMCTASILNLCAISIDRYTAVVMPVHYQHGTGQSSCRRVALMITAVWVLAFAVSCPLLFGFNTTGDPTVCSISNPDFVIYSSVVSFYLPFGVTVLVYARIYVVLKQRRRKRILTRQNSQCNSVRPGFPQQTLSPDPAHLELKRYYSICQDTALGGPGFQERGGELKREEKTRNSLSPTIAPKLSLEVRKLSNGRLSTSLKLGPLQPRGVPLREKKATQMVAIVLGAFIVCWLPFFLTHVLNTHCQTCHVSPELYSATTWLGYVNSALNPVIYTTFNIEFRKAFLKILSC
In the case of `CCCOc1ccc(F)cc1-c1cc(C(=O)Nc2ccc(F)c(Cl)c2)[nH]n1`, the max response, negative = inhibition was -15.7%. The figure for `O=C(CC1NCCNC1=O)Nc1ccc(Oc2ccccc2)cc1` (stereo not given) is 24.3%; for `Cc1ccc(OCCCCN2CCCCC2)c(Br)c1` it is -102% (active). The value for `CCc1nc2c(OCc3cccc(OC)c3)cccn2c1N(C)C(=O)C(C)C` was 10.3%; that for `CC(=O)Nc1cccc(-c2cc(NC=O)c3ncc(-c4ccc(F)c(Cl)c4)n3c2)c1` was 58.6%. The figure for `COc1c(O)ccc2c1CN1CCc3cc4c(cc3C1C2)OCO4` (stereo not given) is -123% (active); for `C[C@H](CO)N1C[C@H](C)[C@H](CN(C)C(=O)c2ccncc2)OCc2ccccc2-c2c(n(C)c3ccccc23)C1=O` it is -9.27%; for `Nc1ccccc1-c1nc2ccncc2[nH]1` it is -1.55%. As to `CCCc1ccc(C(O)c2ncc(-c3cccc(OC)c3)[nH]2)cc1` (stereo not given), the max response, negative = inhibition was 0%.

Take `O=C(N[C@H]1CC[C@H](CC(=O)N2CCCCC2)O[C@@H]1CO)c1cccc(F)c1`: the max response, negative = inhibition was 1.98%. In the case of `Cc1ccc(NS(=O)(=O)c2ccc(N/N=C/c3ccccc3OCC(=O)O)c([N+](=O)[O-])c2)c(C)c1`, the max response, negative = inhibition was -17%. As to `CC1(C)OC(=O)C2=C(C[C@@H](C3CCCC3)O[C@@H]2c2ccc(Cl)cc2)O1`, the max response, negative = inhibition was 0.96%. The value for `CCOC(=O)C1=CCC(c2ccc(F)cc2)N(S(=O)(=O)c2ccc(C)cc2)C1` (stereo not given) was -25.7%. With `CCCNC(=O)c1cc(C2CCCCN2C(=O)OC)on1` (stereo not given), the max response, negative = inhibition is 0%. The value for `CC(C)OC(=O)CC(=O)CC(O)c1cccc([N+](=O)[O-])c1` (stereo not given) was -17.6%; that for `COc1ccccc1CN1CCCC(N2CCN(c3ccc(F)cc3)CC2)C1` (stereo not given) was 4.28%; that for `Nc1c(C(=O)c2cccs2)sc2nsc(SCCN3CCCCC3)c12` was -51.8% (active). The value for `COc1ccc(C2=Nc3ccccc3NC(=O)C2N(C(=O)c2cc3ccccc3[nH]2)c2ccccc2)cc1` (stereo not given) was -13.2%; that for `Cc1cc(=O)oc2c(C)c(OC(C)C(=O)NC3CCN(Cc4ccccc4)CC3)ccc12` (stereo not given) was 4.52%.

Regarding `O=C1C(Cl)=C(Oc2ccccc2)C(=O)c2ccccc21`, the max response, negative = inhibition was -90.6% (active). Turning to `COc1ccccc1N1CCN(/N=C\C(Br)=C\c2ccccc2)CC1`, the max response, negative = inhibition is -13.9%. In the case of `COc1ccc(NC2CCCN(C(=O)c3ccccc3-c3ncc[nH]3)C2)cc1` (stereo not given), the max response, negative = inhibition is -2.79%. With `O=C(C[C@H]1CC[C@H]2[C@@H](COC[C@H](O)CN2C(=O)c2ccccn2)O1)N1CCN(c2ccccc2)CC1`, the max response, negative = inhibition was -25.4%. The value for `COC(=O)[C@]12CCCCC=C1N(Cc1ccc3c(c1)OCO3)C(=O)[C@H](CC(=O)N1CCOCC1)C2` was 6.26%.

As for `CCOC(=O)[C@H]1Nc2ccc(Cl)cc2[C@@H]2[C@H]1C1CC(c3ccccc31)N2C(=O)OCc1ccccc1` (stereo not given in full), the max response, negative = inhibition was -1.57%. Turning to `CC(=O)NC1C(OCc2ccccc2)OC(COC(C)=O)C(OC(C)=O)C1OC(C)=O` (stereo not given), the max response, negative = inhibition was -50.8% (active).

Regarding `Cc1cc(C)c(C#N)c(SCC(=O)Nc2ccccc2)n1`, the max response, negative = inhibition was -13.9%. The value for `Cc1ccc(S(=O)(=O)NC(=O)N2CCCC(C)(C)C2)cc1` was 2.79%; that for `COc1cc(NS(=O)(=O)c2ccc3ccccc3c2)c2ncccc2c1` was -25.7%; that for `Cc1ccccc1S(=O)(=O)N1[C@@H](c2cccc(Cl)c2)C(C(=O)OC(C)(C)C)=CC[C@H]1c1ccc(Cl)cc1` was 6.92%. The figure for `N/C(=N\OC(=O)Nc1ccccc1)c1ccno1` is -63.2% (active); for `Cc1ccc(CN2CCN(Cc3ccc4ncccc4c3)CC2CCO)cc1` (stereo not given) it is -16%; for `CC(=O)Nc1ccc(Nc2c([N+](=O)[O-])cc(S(C)(=O)=O)cc2[N+](=O)[O-])cc1` it is -15.9%. The value for `Cc1ccc(-n2c(O)c(C=Nc3ccc(S(=O)(=O)Nc4ncccn4)cc3)c3ccccc3c2=O)cc1C` was 1.71%; that for `O=C(COC(=O)c1cccc(Cl)c1Cl)NC1CCCCCC1` was -13.8%. As to `N=c1c2c3c(sc2ncn1CCCN1CCOCC1)CCCCC3`, the max response, negative = inhibition is 8.56%.

Take `COc1ccc(CS(=O)/C(Cl)=C(/Cl)C(=O)Nc2ccc(OC)nc2)cc1` (stereo not given): the max response, negative = inhibition is -91.9% (active). The value for `COc1ccc(OC)c(NC(=O)CCN2CCC(C)CC2)c1` was -50.8% (active).

Regarding `COc1ccccc1-c1sc2ccccc2c1-c1ccc(Br)nc1`, the max response, negative = inhibition was -14.1%. The figure for `Cc1ccc(S(=O)(=O)N2CC[C@H]3[C@@H](C2)C(=O)C[C@@H](c2ccccc2)N3S(=O)(=O)c2ccc(C)cc2)cc1` is -19.4%. The value for `CC(C)(C)NC(=O)C(CCc1ccccc1)n1c(=O)c(-c2ccccc2)nc2ccccc21` (stereo not given) was -66.1% (active); that for `CC(=O)Nc1cccc(NC(=O)c2ccc3c(c2)CCN3S(C)(=O)=O)c1` was -9.74%. `CC1(C)OC(=O)C2=C(C[C@@H](C3CC3)O[C@H]2c2ccc(Cl)cc2)O1`: the max response, negative = inhibition is 49.4%.

`O=C1C=C(c2ccc(Cl)cc2)C(=O)N1Nc1ccccc1`: the max response, negative = inhibition was -22.9%. On to `CCNC(=O)C1(C)CCCN1C(=O)c1ccc(N(C)C)cc1` (stereo not given), for which the max response, negative = inhibition was 6.44%. The value for `CC(C)(COC(=O)Nc1ccccc1)COC(=O)Nc1ccccc1` was -25.8%; that for `Cc1cc(C)n(-c2ccc(Cl)c(C(=O)O)n2)n1` was -86.2% (active); that for `O=C(O)c1ccc([N+](=O)[O-])cc1Sc1ccsc1` was -56.7% (active). For `O=C(c1cccs1)N1C[C@H](n2cc(C3CC3)nn2)[C@@H](O)C[C@@H]1c1ccccc1`, the max response, negative = inhibition was -2.86%. Take `N#Cc1cccc(NC(=O)CN2CCCCCC2)c1`: the max response, negative = inhibition was -64.8% (active). For `CC(=O)N1CCN(CC(C)(C)NS(=O)(=O)c2ccc(C)cc2)CC1`, the max response, negative = inhibition was 0.902%. The value for `O=C(NCCS(=O)(=O)N1CCN(c2ccccc2)CC1)c1cc(=O)c2ccccc2o1` was 9.87%.

For the molecule `C=CCC[C@@H](CCCCC)OC(=O)/C=C/[C@@H](O)[C@H](O)C[C@H](O)CC=C`, the max response, negative = inhibition is 5.67%. Take `OCCC1CN(Cc2ccccc2-c2ccco2)CCN1Cc1ccsc1` (stereo not given): the max response, negative = inhibition was -16.3%. The figure for `CC1(C(=O)Nc2cccc3cccnc23)CCN1C(=O)CCC1CCCC1` (stereo not given) is 0%. Turning to `COC(=O)C[C@H]1C[C@@H]2c3cc(NC(=O)Nc4ccccc4)ccc3O[C@@H]2[C@@H](CO)O1`, the max response, negative = inhibition was 17.9%. The value for `CSc1ncnc2c1ncn2CCCNCC(C)c1ccccc1` (stereo not given) was 1.7%; that for `CCCCCCNC(=O)O[C@H]1CN(C(=O)OC(C)C)N(C(=O)OC(C)C)[C@@H]2CN(S(=O)(=O)c3ccc(C)cc3)C[C@]12O` was 1.36%; that for `COc1cccc(/C=C2\SC(=S)N(CCCC(=O)N3CCOCC3)C2=O)c1` was -20.9%. The value for `CC1(C(=O)NS(=O)(=O)c2cccc(OC(F)F)c2)CCN1C(=O)COc1ccc(Cl)cc1` (stereo not given) was 0%. Regarding `CN(c1cccc(NC(=O)c2ccc(CN3CCc4ccccc4C3)cc2)c1)S(C)(=O)=O`, the max response, negative = inhibition is -69.7% (active).

For `C[C@H]1NS(=O)(=O)c2cc(Cl)ccc2O[C@@H]1c1ccccc1`, the max response, negative = inhibition was -18.7%. The value for `CN(C)C(CNC(=O)c1cccc(S(=O)(=O)N2CCc3ccccc3C2)c1)c1ccccc1` (stereo not given) was -80.6% (active); that for `O=C(C[n+]1cc(-c2ccc(Cl)c(Cl)c2)n2c1CCC2)c1cccs1` was -18.5%.

Take `CCc1nc2c(OCCC3CCCCC3)cccn2c1N(C)C(=O)c1ccco1`: the max response, negative = inhibition is -17.4%.

In the case of `CC1CCCCN1S(=O)(=O)c1ccc(S(=O)(=O)N(CC(=O)Nc2ccccc2)Cc2cccs2)cc1` (stereo not given), the max response, negative = inhibition is 28.7%. Regarding `COc1ccc(CCNC(=O)c2cc3sccc3n2C)cc1OC`, the max response, negative = inhibition is -72% (active). The figure for `Cc1ccc(CNC(=O)Nc2nnc([C@H]3C[C@H](O)[C@@H](CO)O3)s2)cc1` is 10.5%. As for `COCCSc1nnc(NC(=O)CCS(=O)(=O)Cc2ccccc2)s1`, the max response, negative = inhibition was 0.795%. The value for `S=C(NN=C1CCN(Cc2ccccc2)CC1)NC1CCCCC1` was -1.61%; that for `CN1OC[C@@H]2CN(S(=O)(=O)c3cccc4ccccc34)[C@H](c3ccc(N4CCCCC4)cc3)C[C@@H]21` was 0%; that for `CCc1cccc(CC)c1N1C(=O)CC(Sc2ccccc2N)C1=O` (stereo not given) was -0.919%. The value for `COc1ccc([C@H]2N[C@]3(CCCN(Cc4ccco4)C3=O)[C@H]3C(=O)N(C)C(=O)[C@@H]23)cc1` was -22%. The figure for `O=C(NCCc1c[nH]c2ccccc12)C1CCN(Cc2ccc(Br)cc2)CC1` is -82.8% (active). Consider `CCC1NC(=O)c2cccnc2-n2c1nc1ccc(C)cc1c2=O` (stereo not given), for which the max response, negative = inhibition is 16.9%. As for `CS(=O)(=O)N1CCCCC1c1cc(C(=O)NCc2ccccc2)no1` (stereo not given), the max response, negative = inhibition was 13.9%. Take `Cc1ccccc1S(=O)(=O)NC(=O)C1(C)CCN1C(=O)C1(c2ccccc2)CCCC1` (stereo not given): the max response, negative = inhibition is 15.6%.

Regarding `O=C(N1CCCCC1)N1CCN(C(=O)N2CCCCC2)CC1`, the max response, negative = inhibition is -20.6%. The value for `CC1(C(=O)NS(=O)(=O)c2ccc(Cl)cc2)CCN1C(=O)CC1CCCC1` (stereo not given) was -16%; that for `CC(=O)NC1CC2CCCC(C1)N2CC(=O)Nc1ccccc1` (stereo not given) was -23%. The value for `COc1ccc(CCNC(=O)COC(=O)/C=C/c2cccs2)cc1OC` was -11.9%; that for `Cc1cccc(C(=O)OCC(=O)NC(C)C2CC3CCC2C3)c1O` (stereo not given) was -13.8%.

Consider `CCCC(=O)N1CCC1(C)C(=O)NS(=O)(=O)c1ccc(Cl)cc1` (stereo not given), for which the max response, negative = inhibition is 3.58%. The value for `O=C(CSc1ncn[nH]1)Nc1ccc(Br)cc1Br` was -17.2%; that for `COc1ccccc1N1CCN(CCCCOc2ccc(F)cc2)CC1` was -78.2% (active).
